# Sampled rows, rich in hits. Any-hit rate of the full collection: about 3.1%.
# LEDGF integ inh = blocks HIV-1 LEDGF/p75-dependent DNA integration. TR-FRET IN-LEDGF/p75 DNA integration, Eu/Cy5. inhibition, % at 3.7 µM. 0.64% of 370,000 active. AID 743269;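 active means inhibition above the screen-wide mean plus 3 SD, cut at about 13% in these data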;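 further: signal is the Cy5 over europium emission ratio at 671 and 618 nm; 0% = plate median of compound wells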
# MBD2 DNA inh = inhibitors of human MBD2 binding to methylated oligonucleotide. Q9UBB5. AID 686964. 0.31% of 370,000 active. TR-FRET. inhibition, % at 4.4 µM; in the data active means inhibition above about 13%
# Target sequence (Q9UBB5 whole entry, looked up): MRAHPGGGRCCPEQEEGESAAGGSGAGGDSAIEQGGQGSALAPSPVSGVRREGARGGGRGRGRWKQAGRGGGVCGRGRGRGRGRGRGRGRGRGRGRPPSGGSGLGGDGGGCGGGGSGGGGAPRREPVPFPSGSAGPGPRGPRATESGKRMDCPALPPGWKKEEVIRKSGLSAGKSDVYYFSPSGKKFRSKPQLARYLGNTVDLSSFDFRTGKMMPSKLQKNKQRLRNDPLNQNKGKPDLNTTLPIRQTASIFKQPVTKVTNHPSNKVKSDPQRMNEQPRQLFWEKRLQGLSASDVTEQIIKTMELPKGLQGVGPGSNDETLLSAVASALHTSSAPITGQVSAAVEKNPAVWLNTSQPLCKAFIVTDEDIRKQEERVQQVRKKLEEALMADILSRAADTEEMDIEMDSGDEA
# Rin1 Abl inh = inhibitors of human Rin1-Abl protein interaction | P00519+Q13671 | TR-FRET Rin1/Abl binding, biochemical | inhibition, % at 7.35 µM | 0.4% of 360,000 active | AID 588664; in the data active means inhibition above about 5%, passing the limit was not always enough
# UHRF1 MBD2 ctr = human UHRF1 methylated DNA binding inhibitors; Q96T88; UHRF1 binding to methylated oligo, TR-FRET; inhibition, % at 4.4 µM; 0.75% of 370,000 active; AID 687016; in the data active means inhibition above about 21%;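 further: UHRF1 SRA domain binding a hemimethylated CpG hairpin DNA probe; 0% = median of test compound wells and 100% = reference inhibitor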
# Neddylation inh = blocks human cullin neddylation; TR-FRET cullin neddylation, biochemical; calls only at 25 µM; 0.58% of 360,000 active; in the data active means inhibition above about 36%
# KLK7 zymogen act = activators of human kallikrein-7 zymogen. P49862. purified proKLK7, EDANS-DABCYL substrate fluorescence; 100% is mature enzyme control, 0% vehicle. activation, % at 7 µM. 0.9% of 370,000 active. AID 652039;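 active means activation above the mean of all tested compounds plus 3 SD, computed per campaign excluding outliers beyond control limits, cut at about 13% in these data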
# Target sequence (P49862 whole entry, looked up): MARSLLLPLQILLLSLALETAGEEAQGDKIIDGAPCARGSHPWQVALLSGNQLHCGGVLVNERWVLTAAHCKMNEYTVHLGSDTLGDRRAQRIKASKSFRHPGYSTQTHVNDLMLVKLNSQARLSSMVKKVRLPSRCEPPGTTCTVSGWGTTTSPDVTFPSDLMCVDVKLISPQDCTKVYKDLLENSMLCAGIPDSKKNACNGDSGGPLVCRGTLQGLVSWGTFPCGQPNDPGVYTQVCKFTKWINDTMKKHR
# KLK7 act conf = proKLK7 activation, confirmation; shares compounds with KLK7 zymogen act; purified proKLK7, EDANS-DABCYL substrate fluorescence; scaled: vehicle 0, mature enzyme 100; activation, % at 7 µM; 68% of 3,200 active;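 active means activation, as change over the incubation, above the mean of all tested compounds plus 3 SD, cut at about 13% in these data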
# EDANS interfere = counter-screen for kallikrein-7 activators: EDANS-DABCYL optical interference; shares compounds with KLK7 zymogen act; activation, % at 7 µM; 80% of 3,200 active; EDANS-DABCYL substrate fluorescence interference, no enzyme, 4 h; solvent 0%, active enzyme control 100%;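 active means activation above the all-compound mean plus 3 SD, ignoring values outside control-based bounds, cut at about 4.8% in these data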;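 further: value is the 4 h activation minus the activation read at time zero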
# Active calls of the source: *; i = inactive; . = no result given; + = active, no number.
SMILES,LEDGF integ inh,MBD2 DNA inh,Rin1 Abl inh,UHRF1 MBD2 ctr,Neddylation inh,KLK7 zymogen act,KLK7 act conf,EDANS interfere
CCOc1ccc(C(=O)CC(=O)C(=O)NCCc2ccc(OC)c(OC)c2)cc1,-2.9,7.8,-1.8,3.4,i,-2.9,.,.
COc1ccccc1-c1coc2c(CN3CCCCC3C)c(O)ccc2c1=O (configuration not stated),0.7,-2.5,-1.7,-3.3,.,52.5*,65.9*,64.2*
COc1ccc(C(=O)Oc2ccc3ccc(=O)oc3c2)cc1OC,0.6,-0.6,0.2,4.9,.,14.0*,196.6*,193.0*
CCN(CC)S(=O)(=O)c1ccc(C(C)NC(=O)C2CCCN2C(=O)c2cccs2)cc1 (configuration not stated),-4.6,2.6,-0.7,1.3,i,0.2,.,.
O=C(CNC(=O)OCc1ccccc1)Oc1ccc2ccc(=O)oc2c1,0.5,-3.4,1.1,-0.9,.,56.1*,183.1*,261.2*
NC(=O)c1c(NC(=O)c2ccccc2)sc2c1CCC2,6.9,-0.2,-0.8,4.1,i,89.9*,2.1,1.6
COc1ccccc1C(=O)Oc1ccc2c(c1)O/C(=C\c1ccncc1)C2=O,2.7,-6.6,-3.2,-16.5,i,15.3*,35.8*,37.7*
COC(CNC(=O)c1ccc(-n2c(=S)[nH]c3ccccc3c2=O)cc1)OC,-1.1,-4.1,1.2,3.2,i,0.4,.,.
C=CCNC(=O)c1onc(CSc2ccccn2)c1C(=O)NCC=C,-2.2,2.1,3.7,-0.4,i,0.4,.,.
CN(C)CCCN(C(=O)/C=C/c1cccs1)c1nc2ccc(F)cc2s1,-0.2,-7.9,-7.7,-6.4,i,35.1*,153.5*,232.0*
O=c1[nH]c(=O)c2nc(-c3ccc(Cl)cc3)cnc2[nH]1,2.8,-3.9,0.8,-2.4,i,56.8*,69.8*,69.4*
COc1ccc2[nH]c3c(=O)n(Cc4ccncc4)cnc3c2c1,-4.8,4.8,-1.1,-0.2,.,12.7*,7.5,9.8*
COc1ccc(-c2cn3nc(SCC(=O)NCC4CCCO4)ccc3n2)cc1 (configuration not stated),0.0,-2.0,-2.8,-1.0,.,95.2*,52.0*,69.5*
Cc1ccccc1CN1CCCCC(NC(=O)c2cccc([N+](=O)[O-])c2)C1=O (configuration not stated),6.5,7.5,.,0.9,.,0.0,.,.
Cc1ccc(C#CC[N+]2(CC#Cc3ccc(C)cc3)CCCCC2)cc1,3.9,-3.8,-2.3,4.0,i,-0.6,.,.
CCN1CCN(c2nc3c(C)cccn3c(=O)c2/C=C(\C#N)C(=O)NCCOC)CC1,5.4,-6.8,-1.3,1.4,i,29.8*,19.6*,20.8*
O=C(CN1C2CCCC1CC(NC(=O)c1ccccc1)C2)Nc1nccs1 (configuration not stated),0.8,2.7,2.8,-0.4,i,-0.3,.,.
COCCCn1c(C)nc2c(c1=O)c1nc3ccccc3nc1n2CCc1ccccc1,.,.,-0.6,.,.,.,.,.
CC(NC(=O)/C=C/c1ccco1)c1nc2ccccc2n1Cc1ccccc1F (configuration not stated),-2.7,10.8,-2.3,6.1,i,-0.3,.,.
Cc1cc(N2CCOCC2)nc2ccc(NC(=S)N3CCCCC3C)cc12 (configuration not stated),-1.0,-2.9,-1.6,-1.7,i,20.8*,12.5,14.9*
COc1cc(C(=O)Nc2scc(-c3ccc(C)cc3)c2C(=O)O)cc(OC)c1OC,5.5,2.9,0.3,0.4,.,0.3,.,.
CCc1cc(=O)oc2cc(C)cc(OCC(C)=O)c12,2.1,0.0,-1.0,-0.9,.,12.9*,11.6,16.6*
COc1cccc(OC)c1C(=O)Nc1nc2cc3c(cc2s1)OCO3,6.7,0.2,0.8,1.0,i,19.2*,-13.4,-12.4
CS(=O)(=O)NN1C(=O)c2ccccc2NC1c1ccccc1 (configuration not stated),-4.2,-0.1,-0.3,0.4,.,79.0*,10.0,14.9*
O=S(=O)(Nc1ccc(-c2nc3cccnc3s2)cc1)c1cc(F)ccc1F,-4.3,3.5,-1.8,-0.4,.,15.8*,20.3*,20.8*
SMILES,LEDGF integ inh,MBD2 DNA inh,Rin1 Abl inh,UHRF1 MBD2 ctr,Neddylation inh,KLK7 zymogen act,KLK7 act conf,EDANS interfere
CCN1CCN(S(=O)(=O)c2ccc3c4c(cccc24)C(=O)N3CC)CC1,-5.8,-1.6,-2.2,-0.4,+,55.5*,44.0*,45.7*
O=C1NC(c2ccccc2)c2c(-c3ccccc3)n[nH]c21 (configuration not stated),1.4,-1.1,.,-1.1,.,0.5,.,.
CCN(CC)c1ccc(Nc2cc3n(c(=O)n2)CCc2cc(OC)c(OC)cc2-3)cc1,-4.7,-6.9,-3.2,5.1,i,21.4*,71.8*,74.5*
Cc1cc(=O)oc2cc(NS(=O)(=O)c3ccccc3)ccc12,-5.4,-11.4,2.0,-2.1,.,66.6*,76.3*,76.3*
COc1ccc(-c2c(C(=O)c3ccccc3)[nH]c(N)c2C(=O)c2c[nH]c3ccccc23)cc1OC,1.9,-2.0,.,2.8,.,.,.,.
CC1CN(C)C(C)C/C1=N\Oc1ccc([N+](=O)[O-])cc1 (configuration not stated),-1.6,-2.9,3.7,-1.3,i,0.2,.,.
O=C1CCC(C(=O)N2CCc3ccccc3C2)CN1CCCN1CCOCC1 (configuration not stated),-0.5,3.5,-3.1,-2.3,i,0.4,.,.
CCOC(=O)c1ccccc1NC(=O)COC(=O)C1CCN(S(=O)(=O)c2ccccc2C(=O)OC)CC1,-0.6,0.4,2.8,2.4,i,0.5,.,.
CC(C)(N[C@@H](Cc1ccccc1)C(=O)NCCCc1ccccc1)C(=O)NCc1ccccc1,0.2,2.7,.,-0.2,.,.,.,.
CS(=O)(=O)NN1C(=O)c2ccccc2NC1c1c[nH]c2ccccc12 (configuration not stated),-2.3,2.8,-3.6,5.9,i,13.6*,0.9,1.8
O=C(Nc1nc2nccc(-c3ccccc3)n2n1)C(Cl)(Cl)Cl,-1.1,2.4,-0.3,-1.0,i,39.3*,46.7*,45.8*
CCOC(=O)N1CCN(C(=O)c2cc3c(s2)-c2ccccc2OC3)CC1,-3.8,3.6,-6.4,4.2,.,31.9*,-11.8,2.3
COCc1cccc(-c2cc(C(=O)OC)c3n(c2=O)CCC3)c1,2.2,-0.6,.,-2.5,.,-0.4,.,.
COc1ccc2cc(C(N)=O)c(=Nc3ccccc3)oc2c1,1.0,4.1,1.3,-3.8,i,-0.6,.,.
CCCn1c(-c2cccs2)nc2nc3ccccc3nc21,4.1,-13.8,-9.7,-3.5,.,41.5*,-55.1,-64.0
Cc1cc(C(=O)COc2ccc3ccc(=O)oc3c2)c(C)n1C,0.2,-3.0,3.4,-2.5,i,137.8*,79.0*,84.9*

# Source: PubChem BioAssay
